Experimental data reported in PubChem BioAssay (NCATS).
Results filed as inconclusive are left out. The source made the active and inactive calls. Calls come from the whole dose curve; as a rule, active = well fitted inhibition curve with a large enough effect; inconclusive = small, poorly fitted or top-dose-only effect; inactive = flat fitted curve, though single readings scatter.

How the values were obtained:
Experiment in all cases: qHTS profiling for inhibitors of Plasmodium falciparum proliferation (AID 504749); note: nearly all actives have a fitted effect of over 60% in size
Details in all cases: P. falciparum in erythrocytes, SYBR Green DNA, 72 h; series mostly up to 28.7 µM
CP260 = tested on: CP260
In short: (§1)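 Readout was DNA-dye fluorescence from lysed cultures, ex 485/em 535 nm. Parasitized red cells had grown 72 h with compound; data scaled between 0.29 uM artemisinin and DMSO wells and corrected using vehicle-only plates.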

CP262 = tested on: CP262
In short: as §1

CP265 = tested on: CP265
In short: as §1

CP266 = tested on: CP266
In short: as §1

CP268 = tested on: CP268
In short: as §1

CP269 = tested on: CP269
In short: as §1

CP286 = tested on: CP286
In short: as §1

CP291 = tested on: CP291
In short: as §1

CP297 = tested on: CP297
In short: as §1

CP305 = tested on: CP305
In short: as §1

CP315 = tested on: CP315
In short: as §1

CP325 = tested on: CP325
In short: as §1

CP329 = tested on: CP329
In short: as §1

CP335 = tested on: CP335
In short: as §1

DFO2036 = tested on: DFO2036
In short: as §1

DIV14 = tested on: DIV14
In short: as §1

DIV17 = tested on: DIV17
In short: as §1

DIV30 = tested on: DIV30
In short: as §1

Dd2 = tested on: Dd2
In short: as §1

ECU = tested on: ECU
In short: as §1

FAB9 = tested on: FAB9
In short: as §1

GB4 = tested on: GB4
In short: as §1

HB3 = tested on: HB3
In short: as §1

ICS = tested on: ICS
In short: as §1

JCK = tested on: JCK
In short: as §1

N140 = tested on: N140
In short: as §1

P93_24 = tested on: P93_24
In short: as §1

P94_40 = tested on: P94_40
In short: as §1

PAD = tested on: PAD
In short: as §1

PC15 = tested on: PC15
In short: as §1

PC26 = tested on: PC26
In short: as §1

PC49 = tested on: PC49
In short: as §1

SC27B = tested on: SC27B
In short: as §1

TAB109 = tested on: TAB109
In short: as §1

TAB113 = tested on: TAB113
In short: as §1

TAB165 = tested on: TAB165
In short: as §1

W2 = tested on: W2
In short: as §1

Measured: Potency

O=C(O)[C@H]1C[C@@H](CP(=O)(O)O)CCN1
inactive: all assays above
